Several values for one entry are separate records, joined by “and”; a condition that tells them apart may be missing. Equal entries are not always repeated. Hit rate of the full screen: of about 17,000 compounds, about 1,100 (6.5%) were called active.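 Rule for the calls: active = z-score of -3 or lower, meaning strong loss of probe binding signal; inactive = the rest.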 The full list was thinned out, with actives kept by preference. A structure can be active in one record and inactive in another.
target: Insulin-degrading enzyme (Homo sapiens) (UniProt P14735); assay: displacers of FL-6b probe from IDE – biochemical, fluorescence anisotropy, probe displacement, primary screen (AID 1259349); conditions: purified IDE, FL-6b probe fluorescence polarization; at 20 µM; stronger effect = lower value;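 note: His-tagged human IDE residues 42-1019 made in E. coli with 30 nM FL-6b probe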
Sequence (P14735 42-1019 limits assumed): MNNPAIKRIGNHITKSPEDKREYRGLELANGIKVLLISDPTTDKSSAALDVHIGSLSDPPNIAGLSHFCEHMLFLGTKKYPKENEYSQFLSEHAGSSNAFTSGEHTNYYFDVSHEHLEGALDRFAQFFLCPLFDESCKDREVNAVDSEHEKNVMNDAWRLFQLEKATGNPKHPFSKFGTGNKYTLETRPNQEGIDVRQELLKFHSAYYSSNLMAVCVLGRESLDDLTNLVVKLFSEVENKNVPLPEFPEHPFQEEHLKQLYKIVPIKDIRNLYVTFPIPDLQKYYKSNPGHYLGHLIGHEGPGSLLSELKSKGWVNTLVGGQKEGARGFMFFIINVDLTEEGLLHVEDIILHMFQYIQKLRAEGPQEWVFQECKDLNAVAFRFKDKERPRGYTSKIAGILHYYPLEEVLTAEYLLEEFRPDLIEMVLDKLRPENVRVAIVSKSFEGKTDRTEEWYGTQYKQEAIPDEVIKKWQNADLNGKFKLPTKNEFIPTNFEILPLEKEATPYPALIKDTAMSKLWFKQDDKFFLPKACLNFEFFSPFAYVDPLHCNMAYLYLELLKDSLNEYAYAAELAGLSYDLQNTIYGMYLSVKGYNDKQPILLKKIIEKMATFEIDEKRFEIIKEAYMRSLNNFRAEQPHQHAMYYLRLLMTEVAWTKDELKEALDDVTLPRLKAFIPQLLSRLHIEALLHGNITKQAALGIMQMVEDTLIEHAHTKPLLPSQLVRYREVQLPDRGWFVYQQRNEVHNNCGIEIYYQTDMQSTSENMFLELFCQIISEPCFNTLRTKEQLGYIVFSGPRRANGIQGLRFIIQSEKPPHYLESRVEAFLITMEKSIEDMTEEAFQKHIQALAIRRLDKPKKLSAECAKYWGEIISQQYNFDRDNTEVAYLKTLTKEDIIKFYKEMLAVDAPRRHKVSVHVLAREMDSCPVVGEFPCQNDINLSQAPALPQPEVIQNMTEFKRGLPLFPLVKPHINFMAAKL

z-score, -0.496 (inactive) and -4.13 (active):
COc1cccc(S(=O)(=O)N2[C@@H]3CNC[C@H]2C3c2ccc(-c3ccccc3OC)cc2)c1 (some centres not stated)

z-score, inactive:
O=C(C1CCC1)N1CC(=O)N2[C@H](CO)[C@H](c3ccc(C#CCc4ccccc4)cc3)[C@@H]2C1 -2.52
C[C@H]1CN([C@@H](C)CO)C(=O)CCCn2nncc2CO[C@H]1CN(C)S(=O)(=O)c1ccccc1C#N -0.585
CCC(=O)N1CCCCN2[C@H](CO)[C@@H](c3ccc(-c4cccnc4)cc3)[C@H]2C1 0.698
OC[C@H]1[C@@H](c2ccc(-c3ccccc3F)cc2)[C@@H]2CN(Cc3ccncc3)CCCCN12 -0.42
CC(C)C#Cc1ccc([C@H]2[C@H](CO)N3CCCCN(C(=O)c4ccc(F)cc4)C[C@@H]23)cc1 1.11
CCS(=O)(=O)NCC[C@H]1CC[C@@H](NC(=O)Nc2cc(Cl)cc(Cl)c2)[C@@H](CO)O1 2.83
CN1C(=O)c2cc(NC(=O)Nc3ccccc3Cl)ccc2OC[C@H]2O[C@H](CC(=O)NCCCN3CCOCC3)CC[C@H]21 -1.04
COc1ccc2c3c(n(C)c2c1)[C@@H](CO)N(Cc1ccccc1F)CC31CCN(C(=O)C2CCOCC2)CC1 -2.72
N#C[C@H]1N[C@H](CO)[C@@H]1c1ccc(C#Cc2ccccc2F)cc1 0.0442
CN(C)C(=O)c1ccc(-c2ccc(C3[C@@H]4CN(C(=O)Nc5ccccc5)C[C@H]3N4)cc2)cc1 (some centres not stated) 0.753
COc1ccc(-c2ccccc2[C@H]2[C@@H](CO)N(C(=O)c3cccnc3)[C@H]2C#N)cc1 0.00658
COc1cccc(S(=O)(=O)Nc2ccc3c(c2)[C@@H]2C[C@@H](CC(=O)NC4CCCCC4)O[C@H](CO)[C@@H]2O3)c1 -0.362
CCCNC(=O)N1[C@H](C#N)[C@@H](c2ccccc2)[C@H]1CO 3.95
COc1cccc(S(=O)(=O)N2CCCCN3[C@H](C2)[C@@H](c2ccc(C4=CCCCC4)cc2)[C@@H]3CO)c1 2.68
O=C(c1ccc(F)cc1)N1CCCCN2[C@@H](CO)[C@H](c3ccc(-c4ccccc4)cc3)[C@@H]2C1 -0.452
CCCC#Cc1ccc([C@H]2[C@H]3CN(C(=O)c4cccnc4)CC(=O)N3[C@H]2CO)cc1 0.452
O=C1CNC[C@H]2[C@@H](c3ccc(C4=CCCC4)cc3)[C@@H](CO)N12 1.84
O=C(C1CCCCC1)N1CC(=O)N2[C@H](CO)[C@@H](c3ccc(C#Cc4cccc(F)c4)cc3)[C@@H]2C1 1.96
CCCNC(=O)N1CC(=O)N2[C@H](CO)[C@@H](c3ccc(-c4ccc(F)cc4)cc3)[C@H]2C1 -0.254
COc1ccc(C#Cc2ccc([C@H]3[C@H]4CN(C(=O)c5cccnc5)CC(=O)N4[C@H]3CO)cc2)cc1 -0.5
CN(C)CC(=O)N1[C@H](C#N)[C@H](c2ccccc2-c2cccc(C(=O)N(C)C)c2)[C@@H]1CO 4.1
COc1cccc(C(=O)Nc2ccc3c(c2)C(=O)N(C)[C@H]2CC[C@H](CC(=O)N[C@@H](C)c4ccccc4)O[C@H]2CO3)c1 -1.12
CO[C@@H]1CC[C@@H]2CCOc3ccc(C#N)cc3C(=O)N(C)[C@H](C)C(=O)N(C)C[C@@H]1O2 2.26
O=C(c1cccc(F)c1)N1CCCCN2[C@H](CO)[C@H](c3ccc(-c4ccncc4)cc3)[C@H]2C1 0.501
O=C(c1ccccc1)N1CC(=O)N2[C@@H](CO)[C@H](c3ccc(C#CCC4CCCC4)cc3)[C@@H]2C1 0.717
O=C(c1cccc(F)c1)N1CC(=O)N2[C@H](C1)[C@@H](c1ccc(C#Cc3ccc(F)cc3)cc1)[C@@H]2CO 2.4
C[C@H]1CN([C@@H](C)CO)S(=O)(=O)c2ccc(C#CC3(O)CCCC3)cc2O[C@@H]1CN(C)C(=O)Nc1cccc(F)c1 -0.533
CCc1sc(N2[C@@H](C#N)[C@@H](c3ccccc3-c3ccccc3)[C@@H]2CO)nc1C 1.04
O=S(=O)(Cc1ccccc1)N1CCCCN2[C@H](CO)[C@@H](c3ccc(-c4cncnc4)cc3)[C@H]2C1 1.15
N#C[C@@H]1[C@H](c2ccc(C#Cc3ccccc3F)cc2)[C@H](CO)N1C(=O)C1CCCCC1 -0.57
CN(C)C(=O)c1cccc(-c2ccc([C@H]3[C@H](CO)N4C(=O)CN(C(=O)C5CCCCC5)C[C@@H]34)cc2)c1 1.54
Cc1ccc(S(=O)(=O)Nc2ccc3c(c2)C(=O)N([C@H](C)CO)C[C@@H](C)[C@H](CN(C)S(=O)(=O)c2cccs2)OCCCC[C@@H](C)O3)cc1 -0.652
CCC(=O)N(C)C[C@H]1[C@H](c2ccc(C3=CCCCC3)cc2)[C@@H](CO)N1C(C)=O 3.35
O=C(C[C@@H]1C=C[C@@H](NC(=O)c2ccc3c(c2)OCO3)[C@H](CO)O1)NC1Cc2ccccc2C1 0.748
O=C(C[C@@H]1CC[C@H]2NC[C@H](O)COC[C@@H]2O1)NCCN1CCCCC1 0.878
CCCC#Cc1ccc([C@H]2[C@H](CO)N3CCCCN(C(=O)c4ccc5c(c4)OCO5)C[C@@H]23)cc1 1.25
CN(C)CC#Cc1ccc([C@H]2[C@H](CO)N3CCCCN(CC4CC4)C[C@@H]23)cc1 3
COc1ccccc1NC(=O)N1CC(=O)N2[C@H](CO)[C@@H](c3ccc(C#Cc4ccc(F)cc4)cc3)[C@H]2C1 3.22
COCC(=O)N1CC(=O)N2[C@@H](CO)[C@@H](c3ccc(C#CC(C)C)cc3)[C@@H]2C1 1.03
COc1cccc(NC(=O)N2[C@@H]3CNC[C@H]2C3c2ccc(-c3ccncc3)cc2)c1 (some centres not stated) 0.421 and 0.471
CN(C)C(=O)c1cccc(-c2ccc(C3[C@H]4CNC[C@@H]3N4C(=O)Nc3ccccc3F)cc2)c1 (some centres not stated) 1.08 and 3.82
CN(C)C(=O)c1cccc(-c2ccc(C3[C@@H]4CN(S(=O)(=O)c5ccc(F)cc5)C[C@H]3N4)cc2)c1 (some centres not stated) 4.34 and 3.12
O=C(Nc1ccc(C(F)(F)F)cc1)N1[C@@H]2CNC[C@H]1C2c1ccc(-c2ccncc2)cc1 (some centres not stated) 3.1 and 5.44
O=C(c1cnccn1)N1CC(=O)N2[C@H](C1)[C@@H](c1ccc(C#CC3CCCCC3)cc1)[C@@H]2CO 4.43
O=C(c1ccc(F)cc1)N1CC(=O)N2[C@H](CO)[C@H](c3ccc(-c4ccccc4F)cc3)[C@@H]2C1 0.797
Cn1cnc(S(=O)(=O)N2C[C@@H]3N[C@H](C2)C3c2ccc(-c3ccccc3F)cc2)c1 (some centres not stated) 0.547 and 0.421
CCCNC(=O)N1[C@H](C#N)[C@@H](c2ccc(C3=CCCC3)cc2)[C@H]1CO 0.0932
CS(=O)(=O)N1CCCCN2[C@@H](CO)[C@@H](c3ccc(Br)cc3)[C@@H]2C1 -1.86
CCCC#Cc1ccc([C@@H]2[C@@H](CO)N3C(=O)CN(C(=O)c4ccncc4)C[C@@H]23)cc1 1.2
O=C(c1cccc(F)c1)N1CCCCN2[C@@H](CO)[C@H](c3ccc(-c4cncnc4)cc3)[C@@H]2C1 1.94
CN(C)CC#Cc1ccc([C@H]2[C@H]3CN(S(=O)(=O)c4ccccc4F)CCCCN3[C@H]2CO)cc1 1.11
O=C(c1ccncc1)N1CC(=O)N2[C@H](CO)[C@H](c3ccc(-c4ccccc4F)cc3)[C@@H]2C1 0.944
O=C(C1CCC1)N1CCCCN2[C@H](CO)[C@H](c3ccc(-c4ccncc4)cc3)[C@@H]2C1 -0.182
O=C(Cc1ccccn1)N1CC(=O)N2[C@H](CO)[C@H](c3ccc(C#CCC4CCCC4)cc3)[C@@H]2C1 0.616

z-score, active:
COc1ccccc1C#Cc1ccc([C@H]2[C@H](CO)N3CCCCN(C(=O)C4CCC4)C[C@@H]23)cc1 -12.3
COc1ccccc1NC(=O)N1CC(=O)N2[C@H](C1)[C@H](c1ccc(C#Cc3ccccc3)cc1)[C@@H]2CO -3.53
Cc1ccccc1-c1ccc([C@H]2[C@H](CO)N3C(=O)CN(C(=O)c4cccnc4)C[C@@H]23)cc1 -12.4
CC(C)NC(=O)N1CCCCN2[C@@H](CO)[C@@H](c3ccc(C#Cc4ccccc4)cc3)[C@@H]2C1 -8.05
OC[C@@H]1[C@H](c2ccc(C#Cc3ccccc3)cc2)[C@@H]2CN(Cc3cncnc3)CCCCN12 -3.14
COc1ccccc1C#Cc1ccc([C@@H]2[C@@H](CO)N(C(=O)C3CC3)[C@H]2C#N)cc1 -8.33
Cc1cccc(-c2ccc([C@H]3[C@@H](CO)N4CCCCN(Cc5cncnc5)C[C@H]34)cc2)c1 -5.22
COc1ccccc1C#Cc1ccc([C@@H]2[C@@H](CO)N3CCCCN(S(C)(=O)=O)C[C@@H]23)cc1 -10.2
CCC(=O)N1CCCCN2[C@H](C1)[C@@H](c1ccc(/C=C/c3ccccc3)cc1)[C@@H]2CO -7.21
Cc1cccc(-c2ccc([C@@H]3[C@H](CO)N4CCCCN(C(=O)c5ccc6c(c5)OCO6)C[C@@H]34)cc2)c1 -4.42
Cc1ccccc1-c1ccc([C@H]2[C@@H](CO)N3C(=O)CN(C(=O)c4ccncc4)C[C@@H]23)cc1 -3.52
COCC(=O)N1CC(=O)N2[C@H](C1)[C@@H](c1ccc(C#Cc3cccc(OC)c3)cc1)[C@@H]2CO -5.09

Source: PubChem BioAssay AID1259349 (Broad Institute, 2017)
